# Assay outcomes (PubChem)
# EPAC2 agonist = EPAC2 (human) agonism; Q8WZA2; EPAC2 activation, biochemical qHTS; response scale: 100% = 6.5 mM cAMP response; Potency, µM (titrated, usually from 154 µM), for inactives: at the highest dose activation, hits mostly activators; 360,000 compounds, 0.079% hits; AID 720711; note: potency is the fitted concentration of half-maximal effect; nearly all actives have a fitted effect of over 50% in size
#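 Exchange assay: 100 nM EPAC2 with 250 nM Rap1B-BODIPY-GDP and 50 uM GDP. Fluorescence (ex 480/em 540 nm) read every 5 min for 30 min at room temperature. Data normalized to 6.5 mM cAMP as agonist control.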
# IL-2 act = IL-2 activation; IL-2 activation reporter assay, cell-based qHTS; stimulated with anti-CD3/CD4/CD28 beads; in transgenic mouse T cells; activation, % (series mostly up to about 46 µM); 360,000 compounds, 0.065% hits; AID 652025; in the data active = activation above about 50%; inconclusive = mostly about 30% to 49%; note: 0% is about no effect
#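 Unstimulated transgenic mouse T cells, 750 per well, received compound and, after 60 minutes, anti-CD3/anti-CD4 bead plus anti-CD28 stimulation. EGFP and DsRed were quantified after 18 hours.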
# EPAC1 ag = activates human EPAC1 exchange factor; EPAC1 agonist qHTS, biochemical assay; response scale: 100% = response to 6.5 mM cAMP; Potency, µM (titrated, usually from 154 µM), for the others: at the highest dose activation, actives largely listed as activators; 360,000 compounds, 0.073% hits; AID 720707; note: potency is the fitted concentration of half-maximal effect; nearly all actives have a fitted effect of over 60% in size
#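 Read-out is the fluorescence drop as BODIPY-GDP leaves Rap1B (480 nm excitation, 540 nm emission), recorded every 5 minutes over 30 minutes. Reactions held 100 nM EPAC1, 250 nM Rap1B–BODIPY-GDP and 50 uM GDP, with 6.5 mM cAMP setting full activation.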
# PKM2 act = PKM2 (human) enzyme activation. purified PKM2, Kinase-Glo ATP luminescence, activation; response scale: 0% is enzyme alone, no compound. Potency, µM (series often up to 57.5 µM), for the others: at the top dose activation, actives largely listed as activators. 260,000 compounds, 0.34% hits. AID 1631; note: potency is the fitted concentration of half-maximal effect; % is set by controls: 0 for no effect and ±100 for the full control effect; nearly all actives have a fitted effect of over 55% in size
# Target sequence (P14618 whole entry, looked up): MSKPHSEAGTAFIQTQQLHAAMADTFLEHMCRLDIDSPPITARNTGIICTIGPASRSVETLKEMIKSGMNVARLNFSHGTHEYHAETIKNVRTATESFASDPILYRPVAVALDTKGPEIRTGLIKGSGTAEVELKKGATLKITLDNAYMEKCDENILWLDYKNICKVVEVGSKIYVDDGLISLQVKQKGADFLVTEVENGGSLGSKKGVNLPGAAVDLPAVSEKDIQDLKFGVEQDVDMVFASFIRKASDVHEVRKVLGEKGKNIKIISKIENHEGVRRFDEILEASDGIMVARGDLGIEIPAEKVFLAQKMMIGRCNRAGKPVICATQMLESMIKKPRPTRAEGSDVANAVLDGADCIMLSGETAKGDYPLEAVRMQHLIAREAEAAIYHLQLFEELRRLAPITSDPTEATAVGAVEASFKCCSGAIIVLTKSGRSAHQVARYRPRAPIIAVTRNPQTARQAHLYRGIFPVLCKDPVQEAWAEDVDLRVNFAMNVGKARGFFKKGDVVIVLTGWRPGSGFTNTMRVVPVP
#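 Purified hPK-M2 (>95%) run at intermediate activity with 0.1 mM ADP and 0.5 mM PEP in 50 mM imidazole pH 7.2, KCl, MgCl2; 1 h room temperature. ATP formed read by Kinase-Glo luminescence; normalized to uninhibited and no-enzyme controls.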
# EPAC1 antag = blocks human EPAC1 exchange factor; EPAC1 GEF assay, Rap1b-BODIPY-GDP exchange fluorescence; Potency, µM (titrated, usually from 115 µM), inactives show top-dose activity change, negative = inhibition, usual class: inhibitors; 360,000 compounds, 0.14% hits; AID 720709;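 note: potency is the fitted concentration of half-maximal effect; plate controls were vehicle for no effect and positive control for full effect; nearly all actives have a fitted effect of over 50% in size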
# EPAC2 antagonist = antagonists of human EPAC2; Q8WZA2; EPAC2 GEF exchange of Rap1B-BODIPY-GDP, fluorescence; Potency, µM (series often up to 114 µM), without a hit: top-dose activity, negative = inhibition, actives largely listed as inhibitors; 360,000 compounds, 0.18% hits; note: potency is the fitted concentration of half-maximal effect; % is set by controls: 0 for no effect and ±100 for the full control effect; nearly all actives have a fitted effect of over 45% in size
# The depositor's hits bear a star; i = inactive; ? = inconclusive; . = not tested or not shown; [ ] = remark or other dose. A selection: hits, their analogues and other compounds. The true share with any hit is near 0.64%. Unless noted, calls come from the whole dose curve; as a rule, active = well fitted curve in the direction sought with a large enough effect; inconclusive = small, poorly fitted or top-dose-only effect, or another doubt; inactive = no such curve, though single readings can be large; an effect the other way counts as inactive or inconclusive.
SMILES,EPAC2 agonist,IL-2 act,EPAC1 ag,PKM2 act,EPAC1 antag,EPAC2 antagonist
Nc1cnccc1Oc1cccc(C(F)(F)F)c1,-2%,1,2%,.,0%,1%
CC#CCN1c2ccccc2[C@]23C[C@@H](C(=O)OC)N(S(=O)(=O)c4cccs4)C2=NC(C(=O)OC)=C(C(=O)OC)[C@H]13,.,.,.,5%[11.5 µM],.,.
CN(C)c1ccc(/C=C2\C(=N)N3N=C(CC(=O)N4CCCC4)SC3=NC2=O)cc1Br,4%,0,10%,.,0%,-12%
COc1ccc(CC(=O)Nc2cc(=O)n(C)c(=O)n2C)cc1,11%,2,-15%,16µM*,-1%,2%
COc1ccc2cc(CCC(C)=O)ccc2c1,6%,0,-10%,0%,-10%,28µM*
O=C(COc1cccc(OC(F)F)c1)Nc1ccc(SC(F)F)cc1,-20%,2,13%,0%,-3%,25µM*
c1ccc2c(c1)ncn2Cc1nnc2sc(-c3ccc4c(c3)OCO4)nn12,1%,-2,-2%,11µM*,0%,4%
COc1cccc(NC(=O)N(C)C[C@@H]2OCc3cnnn3CCCC(=O)N([C@@H](C)CO)C[C@H]2C)c1,4%,-2,5%,.,-23%,-1%
CCCc1nc2sc3ccccc3c(=O)c2c(=O)n1Cc1ccc(OC)cc1,4%,-3,2%,15%,11%,-12%
O=C(NCc1cccc(F)c1)c1cccc2c1C(=O)c1ccc(N3CCCC3)cc1S2(=O)=O,?,27,28µM*,.,79%,124%
CC1(C)CC2(CC(c3ccc(F)cc3)c3ccc(O)cc3O2)NC(=S)N1 (configuration not stated),16%,-2,0%,0%,-32%,-7%
COc1ccccc1/C=C1\SC(=S)N(CCC(=O)Nc2ccc(C(=O)O)c(O)c2)C1=O,7%,2,4%,.,50µM*,-10%
CCN1C/C(=C/c2ccc(N3CCOCC3)cc2)C(=O)/C(=C/c2ccc(N3CCOCC3)cc2)C1,89µM*,6,63µM*,12%,39%,135%
COc1ccc(C(C)(O)c2nc(-c3ccoc3)cs2)cc1 (configuration not stated),0%,-1,2%,.,-8%,-11%
CC1CCN(c2ccc3c(c2)S(=O)(=O)c2cccc(C(=O)NCc4cccc(F)c4)c2C3=O)CC1,-4%,20,100µM*,.,62%,i
COc1ccccc1CNC(=O)CS(=O)(=O)Cc1ccccc1,3%,0,11%,-8%,5%,-2%
CC(=O)Nc1cc(S(=O)(=O)Nc2cccc(C)c2)c(C)cc1C,0%,1,4%,2%,4%,7%
O=C(O)c1ccccc1C1=Nc2ccc(O)cc2Oc2cc(O)ccc21,?,3,100µM*,0%,66%,88%
Cc1ccc(S(=O)(=O)N2C[C@H]3[C@H]4C(=O)N(c5ccccc5)C(=O)[C@H]4C[C@H](OC(=O)NCC4CCCCC4)[C@@]3(O)C2)cc1,16%,-2,-6%,.,-8%,-4%
Cc1ccc(CNC(=O)C(CC(C)C)OC(=O)c2ccco2)cc1 (configuration not stated),6%,1,5%,-1%,-22%,-8%
Cc1ccc(S(=O)(=O)N2CCN(C(=O)CCn3nc(C)c(C)c3C)CC2)cc1C,0%,-3,5%,7.9µM*,-22%,-2%
C/C=C/C=C/C(=O)N1CC2(CC(c3cccc(NC(=O)/C=C/C)c3)=NO2)C[C@@H]1C(N)=O (some centres not stated),13%,1,8%,8.9µM*,7%,6%
Cc1c(O)c2ccccc2n(-c2ccccc2)c1=O,5%,-1,-4%,.,5%,9%
CC(C)CNC(=O)C1(C)CCCN1C(=O)c1ccc2ccccc2n1 (configuration not stated),4%,0,4%,.,0%,0%
O=C(CSc1nnc(-c2cccnc2)s1)Nc1cccc(C(=O)O)c1,-1%,0,-6%,-13%,2%,13%
SMILES,EPAC2 agonist,IL-2 act,EPAC1 ag,PKM2 act,EPAC1 antag,EPAC2 antagonist
COc1ccc(S(=O)(=O)N2CCC(C(=O)c3ccc4c(c3)OCCO4)CC2)cc1,12%,0,11%,0%,-1%,-3%
CNS(=O)(=O)c1cc2c3c(cccc3c1)C(=O)NC2=O,1%,-3,8%,13µM*,-7%,13%
COc1cccc(-c2nc(SCC(=O)Nc3nc(-c4ccccc4)c(C)s3)[nH]c(=O)c2C#N)c1,-2%,-1,2%,1%,?,25µM*
Clc1ccc(/C=N/NC2=Nc3cccc4cccc2c34)cc1,12%,70*,-7%,-5%,0%,12%
COc1ccc(C=NNc2ccc([N+](=O)[O-])cc2S(=O)(=O)Nc2ccccc2C(=O)O)cc1OC,-8%,0,-10%,.,50µM*,-20%
C/C(=N\NC(=O)c1cc2ccccc2cc1O)c1cc2ccccc2o1,-7%,5,5%,-9%,50µM*,6%
O=C(C1CCCCC1)N1C[C@@H](O)[C@H](n2cc(C3CC3)nn2)C[C@@H]1c1ccc(Cl)cc1,11%,-2,-12%,.,-3%,-7%
CN1C(=O)/C(=C/c2cn(CC(=O)N3CCCCC3)c3ccccc23)NC1=S,7%,23,12%,.,8%,3%
COc1ccc(N=C2S/C(=C\c3ccc(OCC(=O)O)cc3)C(=O)N2CCc2c[nH]c3ccccc23)cc1,4%,-3,19%,2.8µM*,?,10%
COc1ccc(/C=C2\SC(=S)N(NS(=O)(=O)c3ccc(C)cc3)C2=O)c(OC)c1,-18%,-3,-1%,.,?,-13%
COc1cc2[nH]c(C(=O)N3CCC(Cc4ccccc4)CC3)cc2c(OC)c1OC,11%,-2,3%,.,-16%,-22%
COc1ccc(CCNS(=O)(=O)c2cc3c4c(c2)CCN4C(=O)CC3)cc1,16%,-1,-55%,.,-1%,1%
CCN(CC)CCN(C(=O)c1ccc(CN2CCCCC2)o1)C(C(=O)NC1CCCCC1)c1ccc(F)cc1 (configuration not stated),-3%,0,0%,-22%,-7%,4%
Oc1ccc(NCc2cccc(OCc3ccc(F)cc3)c2)cc1,18%,-4,14%,?,45µM*,-29%
Cn1c2ccccc2c2cnn(CC(=O)O)c(=O)c21,1%,-1,2%,0%,-12%,-2%
N#Cc1c(-c2cccs2)nc(SCc2ccc(Cl)cc2)[nH]c1=O,-9%,1,-3%,32µM*,89µM*,50µM*
C/C(C/C(C)=C1/SC(=S)NC1=O)=C1\SC(=S)NC1=O,14%,4,-3%,1%,20µM*,?
Cc1ccc(C(=O)Nn2c(C)nc3ccccc3c2=O)cc1C,4%,-3,12%,.,7%,-9%
